Test results published in the supplement of paper PMC10849652.
Targets with a hit are over-represented here; the source holds about 7,900 in all. About 0.6% of all pairs of compound and target were hits.

Key:
Experiment in all cases: log2 fold change, soluble protein after heating vs DMSO (PISA); higher = thermal stabilisation; K562 cells, 10 uM, 30 min; active = over 0.2 and 3.5 SD of the protein, either way, in both replicates (recomputed)
[1] = compound: NC(=O)c1cnc(N[C@@H]2CCCC[C@@H]2N)nc1Nc1cccc(-n2nccn2)c1
Procedure, shortened: (§1)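 K562 cells at 2×10^6 cells/mL were treated with 10 μM compound for 30 min. Aliquots were heated for 3 min across 48°C-58°C, pooled, and extracted in PBS with 0.5% NP-40 at 4°C; soluble protein was the supernatant after 21,000xg for 90 min. Soluble protein was quantified by TMTpro 16plex LC-MS/MS with channel sums equalised, and reported as log2 fold change in thermal stability against DMSO controls, with values from duplicates.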

[2] = compound: NC1(c2ccc(-c3nc4ccn5c(=O)[nH]nc5c4cc3-c3ccccc3)cc2)CCC1
Procedure, shortened: as §1

[3] = compound: NCC(=O)Nc1ccc(-n2nc(C(F)(F)F)cc2-c2ccc3c(ccc4ccccc43)c2)cc1
Procedure, shortened: as §1

vorinostat = compound: O=C(CCCCCCC(=O)Nc1ccccc1)NO [vorinostat]
Procedure, shortened: as §1

citarinostat = compound: O=C(CCCCCCNC(=O)c1cnc(N(c2ccccc2)c2ccccc2Cl)nc1)NO [citarinostat]
Procedure, shortened: as §1

silmitasertib = compound: O=C(O)c1ccc2c(c1)nc(Nc1cccc(Cl)c1)c1ccncc12 [silmitasertib]
Procedure, shortened: as §1

[4] = compound: c1cc(OCCN2CCCCC2)cc(-c2n[nH]c3ccc(-c4nnc[nH]4)cc23)c1
Procedure, shortened: as §1

entospletinib = compound: c1cn2cc(-c3ccc4cn[nH]c4c3)nc(Nc3ccc(N4CCOCC4)cc3)c2n1 [entospletinib]
Procedure, shortened: as §1

[5] = compound: O=C1NC(=O)C(c2cnc3ccccn23)=C1c1cn2c3c(cc(F)cc13)CN(C(=O)N1CCCCC1)CC2
Procedure, shortened: as §1

[6] = compound: NC(=O)Nc1cc(-c2cccc(F)c2)sc1C(=O)N[C@H]1CCCNC1
Procedure, shortened: as §1

entinostat = compound: Nc1ccccc1NC(=O)c1ccc(CNC(=O)OCc2cccnc2)cc1 [entinostat]
Procedure, shortened: as §1

Measured: log2 fold change

RAB3D (UniProt O95716)
Chain of UniProt O95716 (O95716 whole entry, looked up): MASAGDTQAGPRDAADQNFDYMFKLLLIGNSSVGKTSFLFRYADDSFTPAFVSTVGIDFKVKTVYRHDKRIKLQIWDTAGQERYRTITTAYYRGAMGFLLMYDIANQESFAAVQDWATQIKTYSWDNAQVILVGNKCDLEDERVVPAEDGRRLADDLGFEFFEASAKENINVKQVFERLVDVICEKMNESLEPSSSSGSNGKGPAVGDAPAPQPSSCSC
inactive: [1] 0.113 | [2] 0.032 | [3] -0.007 | vorinostat -0.126 | citarinostat 0.055 | silmitasertib 0.027 | [4] 0.051 | entospletinib 0.004

SCYL3 isoform 2 (UniProt Q8IZE3)
inactive: [1] 0.001 | [2] -0.185 | [3] -0.055 | vorinostat 0.031 | citarinostat -0.047 | silmitasertib 0.021 | [5] -0.053 | [4] 0.173 | entospletinib -0.09

RNF220 isoform 3 (UniProt Q5VTB9)
inactive: [1] 0.115

RPS19 (UniProt M0R2L9)
inactive: [1] -0.159 | [2] 0.453 | silmitasertib -0.634

SERINC1 (UniProt Q9NRX5)
inactive: [6] -0.061 | [1] -0.241 | [2] 0.004 | [3] -0.174 | entinostat -0.009 | citarinostat 0.088 | silmitasertib 0.197 | [5] 0.032 | [4] 0.022 | entospletinib 0.022

RMDN2 isoform 2 (UniProt Q96LZ7)
Chain of UniProt Q96LZ7 (Q96LZ7 whole entry, looked up): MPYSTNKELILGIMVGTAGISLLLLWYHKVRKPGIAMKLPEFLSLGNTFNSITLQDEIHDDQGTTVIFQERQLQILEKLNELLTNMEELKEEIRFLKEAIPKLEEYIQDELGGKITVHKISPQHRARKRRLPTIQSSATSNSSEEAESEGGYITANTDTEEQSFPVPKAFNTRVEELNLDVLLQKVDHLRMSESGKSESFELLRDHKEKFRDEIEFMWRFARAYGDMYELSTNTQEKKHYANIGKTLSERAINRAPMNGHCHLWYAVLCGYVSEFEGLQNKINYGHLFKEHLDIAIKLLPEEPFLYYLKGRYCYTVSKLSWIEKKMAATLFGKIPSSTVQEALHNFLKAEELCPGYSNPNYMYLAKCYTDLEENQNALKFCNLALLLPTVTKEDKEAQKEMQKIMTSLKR
inactive: [2] -0.018 | [3] 0.116 | silmitasertib -0.275

SEMG2 (UniProt Q02383)
inactive: [6] -0.013 | [1] 0.046 | [2] 0.651 | entinostat 0.033 | vorinostat -0.073 | citarinostat 0.066 | silmitasertib 0.001 | [5] 0.051 | [4] -0.067 | entospletinib -0.048

RBM48 isoform 2 (UniProt Q5RL73)
Chain of UniProt Q5RL73 (Q5RL73 whole entry, looked up): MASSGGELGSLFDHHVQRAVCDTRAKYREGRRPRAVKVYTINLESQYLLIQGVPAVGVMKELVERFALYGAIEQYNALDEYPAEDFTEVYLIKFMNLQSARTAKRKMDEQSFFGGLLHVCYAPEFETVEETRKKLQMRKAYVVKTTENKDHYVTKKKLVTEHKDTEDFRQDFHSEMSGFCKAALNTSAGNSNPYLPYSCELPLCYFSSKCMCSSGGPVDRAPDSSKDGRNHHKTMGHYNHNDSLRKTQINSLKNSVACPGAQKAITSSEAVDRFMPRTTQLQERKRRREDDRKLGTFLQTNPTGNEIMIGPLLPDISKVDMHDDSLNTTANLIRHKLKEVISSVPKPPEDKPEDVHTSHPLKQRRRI
inactive: [6] -0.334 | [1] -0.008 | entinostat 0.262 | vorinostat 0.005 | [5] 0.029

RICTOR isoform 3 (UniProt Q6R327)
inactive: [6] 0.075 | [1] 0.054 | entinostat 0.044 | vorinostat 0.211 | citarinostat 0.066 | [5] 0.289 | [4] -0.155 | entospletinib 0.01

RNF185 (UniProt Q96GF1)
inactive: [1] -0.022 | [2] -0.072 | [3] -0.139 | vorinostat -0.28 | citarinostat -0.135 | silmitasertib 0.001 | [4] 0.072 | entospletinib 0.128

SLC12A5 (UniProt Q9H2X9)
Chain of UniProt Q9H2X9 (Q9H2X9 whole entry, looked up): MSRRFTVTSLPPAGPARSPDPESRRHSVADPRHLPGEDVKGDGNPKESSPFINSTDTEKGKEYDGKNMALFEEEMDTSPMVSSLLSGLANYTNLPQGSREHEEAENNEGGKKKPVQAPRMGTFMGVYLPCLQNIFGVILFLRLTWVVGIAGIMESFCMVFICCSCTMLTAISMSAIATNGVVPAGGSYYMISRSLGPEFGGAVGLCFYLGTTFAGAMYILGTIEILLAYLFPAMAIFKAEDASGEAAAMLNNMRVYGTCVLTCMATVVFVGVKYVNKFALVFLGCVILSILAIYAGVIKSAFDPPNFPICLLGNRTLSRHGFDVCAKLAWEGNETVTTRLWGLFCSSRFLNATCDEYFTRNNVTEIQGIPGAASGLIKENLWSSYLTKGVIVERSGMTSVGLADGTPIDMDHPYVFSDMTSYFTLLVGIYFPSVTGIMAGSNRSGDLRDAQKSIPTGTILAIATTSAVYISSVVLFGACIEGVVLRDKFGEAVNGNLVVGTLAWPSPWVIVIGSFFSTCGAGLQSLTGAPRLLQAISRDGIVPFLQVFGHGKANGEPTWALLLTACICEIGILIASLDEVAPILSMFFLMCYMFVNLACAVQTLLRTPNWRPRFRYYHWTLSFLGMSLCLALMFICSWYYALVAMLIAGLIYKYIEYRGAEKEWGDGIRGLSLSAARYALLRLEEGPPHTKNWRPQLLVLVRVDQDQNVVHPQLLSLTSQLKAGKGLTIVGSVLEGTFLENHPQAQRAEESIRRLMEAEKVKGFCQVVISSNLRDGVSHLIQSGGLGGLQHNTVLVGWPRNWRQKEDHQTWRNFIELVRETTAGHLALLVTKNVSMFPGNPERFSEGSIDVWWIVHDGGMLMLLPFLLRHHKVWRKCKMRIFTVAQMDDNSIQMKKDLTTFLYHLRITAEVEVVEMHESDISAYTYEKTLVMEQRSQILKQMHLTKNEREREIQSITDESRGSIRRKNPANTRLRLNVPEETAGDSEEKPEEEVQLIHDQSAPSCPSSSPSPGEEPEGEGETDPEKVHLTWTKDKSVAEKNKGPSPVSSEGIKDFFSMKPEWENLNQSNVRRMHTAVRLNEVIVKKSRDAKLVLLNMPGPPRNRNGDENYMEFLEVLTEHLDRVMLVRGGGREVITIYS
inactive: [6] -0.111 | [1] -0.077 | [2] -0.064 | [3] -0.043 | entinostat -0.05 | citarinostat 0.129 | silmitasertib 0.05 | [5] -0.032 | [4] -0.062 | entospletinib -0.081

RPAIN isoform 8 (UniProt Q86UA6)
Chain of UniProt Q86UA6 (Q86UA6 whole entry, looked up): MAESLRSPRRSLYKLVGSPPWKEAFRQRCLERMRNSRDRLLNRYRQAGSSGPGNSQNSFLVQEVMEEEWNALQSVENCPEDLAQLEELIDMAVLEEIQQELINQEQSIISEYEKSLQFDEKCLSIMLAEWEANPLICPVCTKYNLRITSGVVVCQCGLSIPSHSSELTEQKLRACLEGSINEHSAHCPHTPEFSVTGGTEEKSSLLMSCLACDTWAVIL
inactive: [6] -0.017 | [1] -0.044 | [3] -0.093 | entinostat 0.014 | [5] -0.012

RBM6 (UniProt P78332)
inactive: [6] 0.099 | [1] -0.06 | [2] 0.222 | entinostat -0.317 | vorinostat -0.012 | silmitasertib 0.017

RNF26 (UniProt Q9BY78)
inactive: [3] -0.161 | vorinostat -0.094

S100A10 (UniProt P60903)
inactive: [6] 0.3 | [1] 0.283 | entinostat 0.189 | vorinostat -0.023 | citarinostat 0.333 | entospletinib -0.102
active: [4] 0.792

SLC1A3 (UniProt P43003)
inactive: [1] 0.237 | [2] 0.103 | [3] -0.055 | vorinostat 0.143 | citarinostat -0.096 | silmitasertib -0.021 | [5] -0.18 | [4] -0.182 | entospletinib 0.028

SDHAF4 (UniProt Q5VUM1)
inactive: [6] -0.016 | [1] 0.07 | [2] -0.111 | entinostat -0.021 | citarinostat 0.076 | silmitasertib 0.04 | [5] 0.005 | [4] 0.108 | entospletinib -0.018

SAMD4B (UniProt Q5PRF9)
Chain of UniProt Q5PRF9 (Q5PRF9 whole entry, looked up): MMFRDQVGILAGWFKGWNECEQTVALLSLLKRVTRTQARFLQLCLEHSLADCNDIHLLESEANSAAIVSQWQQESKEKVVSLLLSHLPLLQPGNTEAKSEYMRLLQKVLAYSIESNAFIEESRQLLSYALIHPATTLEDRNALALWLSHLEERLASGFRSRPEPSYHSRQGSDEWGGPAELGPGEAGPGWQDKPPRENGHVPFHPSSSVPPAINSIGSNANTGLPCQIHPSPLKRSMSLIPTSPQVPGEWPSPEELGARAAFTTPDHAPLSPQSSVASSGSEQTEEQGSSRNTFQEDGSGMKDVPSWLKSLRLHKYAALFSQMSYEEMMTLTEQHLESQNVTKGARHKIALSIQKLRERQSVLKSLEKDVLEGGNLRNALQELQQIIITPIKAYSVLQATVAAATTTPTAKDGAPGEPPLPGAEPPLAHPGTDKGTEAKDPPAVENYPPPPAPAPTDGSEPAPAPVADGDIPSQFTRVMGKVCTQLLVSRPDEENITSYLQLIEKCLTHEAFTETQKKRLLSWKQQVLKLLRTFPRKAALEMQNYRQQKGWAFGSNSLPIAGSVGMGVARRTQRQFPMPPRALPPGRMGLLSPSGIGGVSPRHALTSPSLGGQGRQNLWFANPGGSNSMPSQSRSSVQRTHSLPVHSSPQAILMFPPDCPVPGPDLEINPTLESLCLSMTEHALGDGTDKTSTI
inactive: [6] -0.459 | entinostat 0.133 | vorinostat -0.069 | [5] 0.067

SAFB2 (UniProt K7EQU4)
inactive: [5] 0.007

RPS3 (UniProt E9PJN9)
inactive: vorinostat 0.2 | citarinostat 0 | [4] -0.048 | entospletinib 0.2

RABGAP1L isoform 5 (UniProt Q5R372)
active: [5] -0.315
inactive: [6] -0.246 | [1] -0.094 | [2] -0.021 | entinostat -0.051 | silmitasertib 0.106

RPS6KA5 (UniProt O75582)
Chain of UniProt O75582 (O75582 whole entry, looked up): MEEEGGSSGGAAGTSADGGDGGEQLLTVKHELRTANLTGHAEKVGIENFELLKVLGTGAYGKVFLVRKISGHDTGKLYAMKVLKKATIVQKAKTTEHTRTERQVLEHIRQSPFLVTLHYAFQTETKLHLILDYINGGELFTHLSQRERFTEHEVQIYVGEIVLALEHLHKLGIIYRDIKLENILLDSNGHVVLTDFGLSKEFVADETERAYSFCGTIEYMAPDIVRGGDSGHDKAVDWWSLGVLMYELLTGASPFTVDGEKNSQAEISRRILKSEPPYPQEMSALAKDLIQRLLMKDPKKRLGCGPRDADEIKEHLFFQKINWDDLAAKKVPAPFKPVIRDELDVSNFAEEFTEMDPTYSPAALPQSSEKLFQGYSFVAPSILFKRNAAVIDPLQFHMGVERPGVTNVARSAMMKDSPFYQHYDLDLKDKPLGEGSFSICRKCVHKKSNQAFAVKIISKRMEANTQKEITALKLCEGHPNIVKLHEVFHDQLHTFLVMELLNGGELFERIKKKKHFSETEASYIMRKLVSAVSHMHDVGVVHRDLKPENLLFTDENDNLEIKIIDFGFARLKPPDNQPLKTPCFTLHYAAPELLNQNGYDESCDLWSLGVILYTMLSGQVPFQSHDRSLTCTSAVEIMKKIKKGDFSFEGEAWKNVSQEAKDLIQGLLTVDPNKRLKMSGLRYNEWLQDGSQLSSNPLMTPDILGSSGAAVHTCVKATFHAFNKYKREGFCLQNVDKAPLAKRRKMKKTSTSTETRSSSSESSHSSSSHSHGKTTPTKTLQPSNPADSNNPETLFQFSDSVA
inactive: [2] -0.138 | citarinostat -0.101 | silmitasertib 0.045 | [5] -0.088 | [4] 0.092 | entospletinib -0.094

RNF41 (UniProt Q9H4P4)
Chain of UniProt Q9H4P4 (Q9H4P4 whole entry, looked up): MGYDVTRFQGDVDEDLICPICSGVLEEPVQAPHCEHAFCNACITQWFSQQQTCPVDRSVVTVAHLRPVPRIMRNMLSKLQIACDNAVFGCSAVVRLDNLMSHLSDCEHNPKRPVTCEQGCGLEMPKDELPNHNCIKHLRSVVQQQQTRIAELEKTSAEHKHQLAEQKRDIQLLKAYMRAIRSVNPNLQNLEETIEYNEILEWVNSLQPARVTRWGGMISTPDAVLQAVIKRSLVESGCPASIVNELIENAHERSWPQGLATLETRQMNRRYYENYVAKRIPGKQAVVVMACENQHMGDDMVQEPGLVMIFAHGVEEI
inactive: [1] 0.082 | citarinostat 0.044 | [4] -0.018 | entospletinib 0.044

RBM26 isoform 3 (UniProt Q5T8P6)
inactive: [6] -0.079 | [1] -0.046 | entinostat 0.103
